# According to PubChem BioAssay (Tox21):
# Results filed as inconclusive are left out. Values without a mark were called inactive. Active and inactive are the calls of the source. Calls follow the shape of the full dose curve.
# Assay: Nuclear factor erythroid 2-related factor 2/antioxidant responsive element (Nrf2/ARE) small molecule agonists: luciferase reporter gene qHTS assay in human keratinocytes (AID 1919969); also: nearly all actives have a fitted effect of over 35% in size
# Details: KeratinoSens HaCaT ARE-luciferase, luminescence, 24 h; series mostly up to 92.4 µM; activity, positive = activation: at the top concentration
# Description: National Center for Advancing Translational Sciences [NCATS]
# Division of Preclinical Innovation [DPI]
# U.S. Environmental Protection Agency [EPA]
# National Institutes of Environmental Health Sciences [NIEHS]
# National Toxicology Program [NTP]
# U.S. Food and Drug Administration [FDA]
# Oxidative stress has been implicated in the pathogenesis of a variety of diseases ranging from cancer to neurodegeneration. The antioxidant response element (ARE) signaling pathway plays an important role in the amelioration of oxidative stress. The KeratinoSens (Givaudan, Switzerland) is an in vitro test method which quantifies luciferase induction as a measure of activation of Keap1-Nrf2-antioxidationt/electrophile response element (ARE) dependant pathway in HaCaT human keratinocytes stably transfected with a selectable plasmid. The KeratinoSens assay is a cell-based assay with a reporter cell line to detect potential skin sensitizers by their ability to induce the Nrf2/ARE-response. The activation of the report gene under culture conditions can be detected by ONE-Glo Luciferase Assay System (Promega, Madison, WI). This cell line has been used to screen the Tox21 10K compound library to identify agonists that induce oxidative stress. The cytotoxicity of the Tox21 compound library against the KS-ARE cell line was tested in parallel by measuring the cell viability using CellTiter- Fluor assay system (Promega, Madison, WI) in the same wells.
# HaCaT derived cell line KeratinoSens were dispensed at 1,500 cells/5uL/well in 1536-well white wall/solid bottom plates using a Multidrop Combi (ThermoFisher Scientific, Waltham, MA) dispenser. After the assay plates were incubated at 37 C/5% CO2 for 5 h, 23 nL of compounds dissolved in DMSO, positive controls or DMSO only was transferred to the assay plate by a pintool workstation (Kalypsys, San Diego, CA). The plates were incubated at 37 C/5% CO2 for 23 h, followed by addition of 1uL/well of CellTiter-Fluor reagent into the assay plates using a Flying Reagent Dispenser (Aurora Discovery, San Diego, CA) for cell viability readout that measures cytotoxicity. After 1 h incubation at 37 C/5% CO2 the fluorescence intensity was measured using a ViewLux (PerkinElmer, Shelton, CT) plate reader. Then 4uL/well of One-Glo were added using a Flying Reagent Dispenser. After the plates were incubated at room temperature for 30 min, the luminescence intensity in the assay plates was measured using ViewLux plate reader.
# % is scaled to controls: 0 for no effect and ±100 for the full control effect; potency is read from the fitted curve at half-maximal effect.
SMILES,"activity, positive = activation",Potency
C=COCC1CCC(CO)CC1 (stereo not given),-8.73%,
CCCCN(C)C,-0.9%,
Brc1ccccn1,-3.87%,
O=C(O)C[C@H](O)C[C@H](O)/C=C/c1c(C2CC2)nc2ccccc2c1-c1ccc(F)cc1,-21.1% [at 19 µM],
N#Cc1ccc(C(=O)O)cc1,-4.51%,
CCCCCN(CCCOC)C(=O)C(CCC(=O)O)NC(=O)c1ccc(Cl)c(Cl)c1 (stereo not given),-1.34% [at 42.5 µM],
Cc1ccc(O)cn1,-5.29%,
COc1ccccc1N1CCN(CCCCNC(=O)c2ccc(-c3ccc(C(C)=O)cc3)cc2)CC1,-0.844% [at 42.5 µM],
COC(=O)c1cc(C(=O)OC)cc(S(=O)(=O)O)c1,-0.565%,
CCN1CCCC1CNC(=O)c1cc(S(=O)(=O)CC)c(N)cc1OC (stereo not given),6.96% [at 42.5 µM],
CCn1cc(C(=O)O)c(=O)c2cc(F)c(N3CCNCC3)nc21,-8.07% [at 42.5 µM],
NC12CC3CC(CC(C3)C1)C2,1.44% [at 42.5 µM],
CC1(C)CC(N)CC(C)(C)N1,-10.3%,
O=C(O)Cc1sc(-c2ccccc2)nc1-c1ccc(Cl)cc1,-6.04% [at 42.5 µM],
CC(COc1ccccc1)NC(C)C(O)c1ccc(O)cc1 (stereo not given),3.9% [at 42.5 µM],
CC1=CC(=O)CC(C)(C)C1=O,-8.8%,
FC1(F)C(F)(F)C(F)(F)C2(F)C(F)(C1(F)F)C(F)(F)C(F)(F)C1(F)C(F)(F)C(F)(F)C(F)(F)C(F)(F)C12F (stereo not given),-0.776%,
Nc1cc(Cl)c(O)c(Cl)c1,,54.5 µM (active)
CC(C)NCC(O)COc1ccc(COCCOC(C)C)cc1 (stereo not given),3.96% [at 42.5 µM],
CC(=O)c1cnccn1,3.64%,

SMILES,"activity, positive = activation",Potency
CCCCCCCCCCCCCCCCCCN(C)C,2.36% [at 42.5 µM],
CCOC(=O)[C@H](CCc1ccccc1)N[C@@H](C)C(=O)N1Cc2cc(OC)c(OC)cc2C[C@H]1C(=O)O,-5.16% [at 42.5 µM],
O=C(Nc1cccc(C2=NCCN2)c1)Nc1cccc(C2=NCCN2)c1,-4.28% [at 19 µM],
CCCCCCCCCCCCCCC1CO1 (stereo not given),-5.16%,
CCCCOC(=O)/C=C\C(=O)OCCCC,,25.2 µM (active)
Cc1c(F)cc2c(=O)c(C(=O)O)cn3c2c1CCC3C (stereo not given),-8.07% [at 42.5 µM],
CN(C)CCCOc1nn(Cc2ccccc2)c2ccccc12,-2.77% [at 42.5 µM],
OCc1ccccn1,2.96% [at 42.5 µM],
O=C(C(Cl)Cl)N1CCOC12CCCCC2,16.3%,
CC1OC(=O)C(C)OC1=O (stereo not given),-4.03%,
CCOC(=O)COc1ccc(C)cc1,-16.2%,
Oc1cc(O)c(Cl)cc1Cl,,55.8 µM (active)
COC(=O)/C=C\C(=O)O,13.2%,
CCCCC(CC)COC(=O)COc1ccc(Cl)cc1C (stereo not given),0.824%,
CCCCOc1ccc(OCCCN2CCOCC2)cc1,18.6% [at 42.5 µM],
CCCCNc1ccc(C(=O)OCCN(C)C)cc1,22.6% [at 42.5 µM],
CCCCCCCC(=O)OCC,4.65%,
Cc1c(Cl)cccc1[N+](=O)[O-],-7.4%,
CCC(C)(CCC(C)C)C(=O)[O][Sn]([CH3])([CH3])[O]C(=O)C(C)(CC)CCC(C)C (stereo not given),,30.6 µM (active)
CCCCCCCCC(C)=O,2.2%,
